Experimental data taken from publication PMC7819943, “Rice protein-binding microarrays: a tool to detect cis-acting elements near promoter regions in rice”.
In all, about 35,000 sequences were measured (“fluorescence intensity (a.u.)”: median about 10,000, highest 2% from about 52,000 on). Many of the other results were omitted from the sample, so the highest values are more common in it than they were.

Molecular target: T1, OsWOX13 (Oryza sativa, UniProt Q5QMM3 1-267)
T1 sequence: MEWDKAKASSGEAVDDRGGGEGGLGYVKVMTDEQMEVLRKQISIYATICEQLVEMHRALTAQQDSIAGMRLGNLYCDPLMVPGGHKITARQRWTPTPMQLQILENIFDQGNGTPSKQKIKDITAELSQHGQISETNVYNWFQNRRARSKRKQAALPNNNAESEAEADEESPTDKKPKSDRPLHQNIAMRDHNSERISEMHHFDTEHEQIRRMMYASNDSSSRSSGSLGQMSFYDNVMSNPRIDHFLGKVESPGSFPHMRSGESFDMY
Assay: protein-binding microarray (RPBM); PBS, 2% BSA, 51.3 ng/ul salmon testes DNA, 50 uM zinc acetate, 200 nM TF, 25 C, 1 h; high values mean tight binding
Conditions: protein: recombinant; tags: N-terminal polyhistidine and DsRed monomer fusion (pET32a); label: CyDye5-dUTP incorporated in the synthesized complementary strand; 3' TTTTT single-stranded linker to array surface; dsDNA, one strand shown
Outline: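 Binding signal is defined as the fluorescence intensity of each feature in arbitrary units, read on an Axon 4000B scanner. Transcription factors with N-terminal polyhistidine and DsRed fusions came from E. coli BL21-CodonPlus and were purified on Ni–NTA. They were incubated at 200 nM for 1 h at 25 °C on a custom Agilent array that had been made double-stranded with Cy5-dUTP, with 50 µM zinc acetate present, and the array was washed.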

Sequence	binding signal
TTTTACTATAACGTTTGATCATTTGTGTTATTTAAATTTTCGGAGTCACCTAGTGCAG	4170 fluorescence intensity (a.u.)
TAATTATTGACTAATATATTAATTAATATAATGTAATTTACGGAGTCACCTAGTGCAG	22700 fluorescence intensity (a.u.)
TGGCGGATTGATCTGGAGGTGGGCTTGTTGGGGTTGCTGTCGGAGTCACCTAGTGCAG	14400 fluorescence intensity (a.u.)
GTTTCAATGATTGGTTGTTCACCCAACCCAAGTACCCAGCCGGAGTCACCTAGTGCAG	57400 fluorescence intensity (a.u.)
AATATATTGACATTGATATCTTATAAAGAGCCTATAGATACGGAGTCACCTAGTGCAG	5820 fluorescence intensity (a.u.)
ACATTCATATTGATGTTAATGATTCTAGACATATATATCTCGGAGTCACCTAGTGCAG	4710 fluorescence intensity (a.u.)
ATTCTGATTGGCAAGTTGGTTATTCCTTTTCTGATTGGTTCGGAGTCACCTAGTGCAG	60700 fluorescence intensity (a.u.)
CCGACGGCTCAGATTGACTGCAGTAGTGGGTATCTCTTCTCGGAGTCACCTAGTGCAG	13700 fluorescence intensity (a.u.)
AATTTGAATTTTGTTAAGTTAAATTTGATGAACTGGGGCCCGGAGTCACCTAGTGCAG	5490 fluorescence intensity (a.u.)
AGGAGAAACAATTTGCAATCATCACATTGTTTAAAGAGATCGGAGTCACCTAGTGCAG	5330 fluorescence intensity (a.u.)
TGAAATGGTTAAATGATTTGGGTTGAAATATTATGAAAATCGGAGTCACCTAGTGCAG	3220 fluorescence intensity (a.u.)
GCCTAATTAGTCCATGATTAGCTATAAGTGCTACAATAACCGGAGTCACCTAGTGCAG	28100 fluorescence intensity (a.u.)
CGGTCATCAATCTCATCAGCTACATCCCAAAGGGGAATCACGGAGTCACCTAGTGCAG	5580 fluorescence intensity (a.u.)
ACGCCATGATTGACAATGTGATGCTACAGTAAACATTTGCCGGAGTCACCTAGTGCAG	53900 fluorescence intensity (a.u.)
ACATATAATTGCCACGTCAGCGCCACATCAATGCCACGTGCGGAGTCACCTAGTGCAG	23200 fluorescence intensity (a.u.)
ATTAAATTTTAAAATTTAATTTTAAATTGATTTTGATATTCGGAGTCACCTAGTGCAG	42600 fluorescence intensity (a.u.)
CTAATCCCAGATTGCTAGTGATTAGCACGTAGATACATAGCGGAGTCACCTAGTGCAG	21700 fluorescence intensity (a.u.)
ACCATTAATAGATTGAGAGCGAATGAATTGGTGCCACGTGCGGAGTCACCTAGTGCAG	55000 fluorescence intensity (a.u.)
ATGATTGAATCCTATAAAATCTTGTGAAATTCCTGTGAAACGGAGTCACCTAGTGCAG	52800 fluorescence intensity (a.u.)
ATTTATAAATTGATTTGGAGCACAGATCGATACGTGCAGACGGAGTCACCTAGTGCAG	53400 fluorescence intensity (a.u.)

Sequence	binding signal
AGATGGGAATCATTATCAATCTATCATCCTAAATATAAACCGGAGTCACCTAGTGCAG	4070 fluorescence intensity (a.u.)
TGATTAACAGCAACCATAGACGGGACAGGCCAGCCCACCACGGAGTCACCTAGTGCAG	3260 fluorescence intensity (a.u.)
GCTTGATGACCAAGTATATATAAACATGTCAGTGATTATTCGGAGTCACCTAGTGCAG	5670 fluorescence intensity (a.u.)
CATTGGAATTGATGATCACATTATACATGGATTTGACCCACGGAGTCACCTAGTGCAG	30600 fluorescence intensity (a.u.)
TCTGTCTGATTTGTAATCTTTTCCCTTGGCTTTGAGCGTGCGGAGTCACCTAGTGCAG	29400 fluorescence intensity (a.u.)
TCCTCTCTTAATTAATTATTAGCTCGTGTTAATTGTTAAACGGAGTCACCTAGTGCAG	32800 fluorescence intensity (a.u.)
AATATTGATGCTTAAATTTCTTTCGAAGATCCTATGGAAGCGGAGTCACCTAGTGCAG	3840 fluorescence intensity (a.u.)
AATGATGATTGATGGGTCATGGCACAAGGACGCTAAACCGCGGAGTCACCTAGTGCAG	40700 fluorescence intensity (a.u.)
TTGATCATGATGATATTTAATTTGTTTAGATCACACACTACGGAGTCACCTAGTGCAG	10200 fluorescence intensity (a.u.)
CTTATTAACATTTAATTTGGTTTCTTCCTTAATTTGTATCCGGAGTCACCTAGTGCAG	12600 fluorescence intensity (a.u.)
TTGAGTCTAATTAGTCCATGATTAGCCATAAGTGCTACAGCGGAGTCACCTAGTGCAG	30600 fluorescence intensity (a.u.)
TGCTGTAATTACTTTTCTGTAATTTGGATTAATCCTTCGCCGGAGTCACCTAGTGCAG	40800 fluorescence intensity (a.u.)
ATTGATTTTATTAAGTAACTGTGTGCTAATTAATTGTTCACGGAGTCACCTAGTGCAG	28300 fluorescence intensity (a.u.)
ATTTTGAAATTTTAATTTTAAAATTACATTTTGGGACAAACGGAGTCACCTAGTGCAG	8130 fluorescence intensity (a.u.)
CGTCTACCGTGATTGTTTCGATACAATTGTGTGCAAGTTACGGAGTCACCTAGTGCAG	21200 fluorescence intensity (a.u.)
CTGATTGATTTAGCGGCTCAACATATATACCAAGGCGGCGCGGAGTCACCTAGTGCAG	61100 fluorescence intensity (a.u.)
GTCTTAATTGAATGCATCAATTATACTTTTGCAGGAGTTTCGGAGTCACCTAGTGCAG	64900 fluorescence intensity (a.u.)
ATGAAAGATTGATATGTTGACATGTTCACAGATGAACTTACGGAGTCACCTAGTGCAG	17200 fluorescence intensity (a.u.)
TATTAATTGAGTGAGATTTGGGGTATTCAGTCGACTGGCACGGAGTCACCTAGTGCAG	54900 fluorescence intensity (a.u.)
GAGTTGATTTGCGTTGTCTCTCCGTCTCTTTCTTATTAATCGGAGTCACCTAGTGCAG	20800 fluorescence intensity (a.u.)

Sequence	binding signal
GCCATATGATTATTTAATCTGATCCGGAGGATTAAACAAGCGGAGTCACCTAGTGCAG	14100 fluorescence intensity (a.u.)
GGAGTTGATTGATGGACCTAGAATTGGTTGAGATCCTCAGCGGAGTCACCTAGTGCAG	63700 fluorescence intensity (a.u.)
CATTCATATTGATGTTAATAAATTAATATAGATATATATGCGGAGTCACCTAGTGCAG	3590 fluorescence intensity (a.u.)
CAGTTTTGGTTAATTAAGTAAATAATTGTCCTCAGAAAGTCGGAGTCACCTAGTGCAG	15100 fluorescence intensity (a.u.)
CAAATTCCAATCATCTCCAAAACCACTTCGCAAATAAATTCGGAGTCACCTAGTGCAG	17900 fluorescence intensity (a.u.)
TTTGATCAAAATCAAAACGTCTTATAACCTGAAACGGAGGCGGAGTCACCTAGTGCAG	4210 fluorescence intensity (a.u.)
TTGCCAATTATGATTGGAGATTTACAAGTAGACTTCAATACGGAGTCACCTAGTGCAG	18500 fluorescence intensity (a.u.)
TGAAATAATTAATTAAATTATCATTAAGCCCCAAACCGAGCGGAGTCACCTAGTGCAG	57300 fluorescence intensity (a.u.)
AAAATTTGTCAATAAATATATAGGCAGTCCCGGTCCGTTCCGGAGTCACCTAGTGCAG	4490 fluorescence intensity (a.u.)
CTTCTAATTATTTGATATTAGGTCATTCTCTAATATTCACCGGAGTCACCTAGTGCAG	21400 fluorescence intensity (a.u.)
TATTCAATCATCCAAGGTTTGCATATCATTGACCGGCGTGCGGAGTCACCTAGTGCAG	14400 fluorescence intensity (a.u.)
CAACTGATTTTATCACGTTCTAAAATATGCCATCATCTTTCGGAGTCACCTAGTGCAG	12300 fluorescence intensity (a.u.)
TATATGGATTAACAGATAATTAGCAGCGGGGTTAGCAAAACGGAGTCACCTAGTGCAG	21000 fluorescence intensity (a.u.)
ACTTAATTAATTACGTGTTAATGGACTGCTCCGTTTTCCGCGGAGTCACCTAGTGCAG	65500 fluorescence intensity (a.u.)
ATCGAATTGAGGGAGATAAATTGATCTTGTTTTAATAATTCGGAGTCACCTAGTGCAG	3450 fluorescence intensity (a.u.)
TGTAATTTAATTTTGCCTCCACATTTCCTGACTTTGGCCACGGAGTCACCTAGTGCAG	45700 fluorescence intensity (a.u.)
ATAAAGACTGTTCAATCATGATGAAGCTTTACGTAAGCGGCGGAGTCACCTAGTGCAG	34900 fluorescence intensity (a.u.)
CTATAATTTGTAGATGATGTAGTATAATTATATTTAATCACGGAGTCACCTAGTGCAG	37300 fluorescence intensity (a.u.)
